Consider 40 molecules from PubChem BioAssay (NCATS).

Records with an inconclusive call do not appear. Entries that show only a call come without a potency. The source made the active and inactive calls. Calls come from the whole dose curve; as a rule, active = well fitted cell-killing curve with a large enough effect; inconclusive = small, poorly fitted or top-dose-only effect; inactive = no such curve, though single readings can be large or run the other way.
Potency is the fitted concentration of half-maximal effect.

A short description of the experiment: qHTS of pediatric cancer cell lines to identify multiple opportunities for drug repurposing: Primary screen for Rh30 cells (AID 1347107). Note: nearly all actives have a fitted effect of over 75% in size. Conditions: Rh30 rhabdomyosarcoma viability, CellTiter-Glo luminescence, 48 h; series mostly up to 46 µM. The text has this: Drug repurposing or repositioning has been offered as a strategy for drug development in oncology programs. This approach has special potential for childhood cancers and other rare or orphan diseases, where the expected return on new drug development has been a disincentive to pharmaceuticals.
In this project we exploit the poly-pharmacology of drugs to discover new indications via phenotypic screening of a panel of 19 well-characterized cell lines derived from solid tumors seen in children and adolescents. The goal is to identify approved drugs with previously unrecognized anticancer properties that has the potential to reveal new mechanisms and biological processes involved in carcinogenesis or drug resistance. We employed a titration-based paradigm (quantitative high-throughput screening or qHTS), where all compounds were tested at multiple concentrations for their effect on cell viability. Concentration-response curves (CRCs) were derived directly from the primary screen, and both potency and efficacy values were used to identify compounds with robust bioactivity profiles. We screened the NIH Chemical Genomics Center (NCGC) Pharmaceutical Collection (NPC) and Mechanism Interrogation Plate (MIPE) small molecule collections of approved and investigational compounds against these cell lines; and measured metabolically active cells after 48 hours of compound treatment as a proxy for cell viability.
Assay Submitter: Nathalia J. Martinez, National Center for Advancing Translational Sciences, National Institutes of Health, Rockville, MD, USA; email: natalia.martinez@nih.gov
[1] Shen, M et al. Quantitative high-throughput phenotypic screening of pediatric cancer cell lines identifies multiple opportunities for drug repurposing. Oncotarget 2017 Dec 19;9(4):4758-4772. PMID 29435139.
The cells were obtained from University of North Carolina (UNC), Pediatric Preclinical Testing Program (PPT), and Coriell Institute (CI).
qHTS cell viability assay:
Cells were assayed in growth media at a density of 500-1,000 cells/well. Five microliters of cells were dispensed into 1,536-well, white, solid-bottom, TC-treated plates (Greiner Bio One) using a multidrop dispenser and incubated at 37 degrees C, 5% CO2, under a humidified atmosphere for 5 hours. Twenty-three nanoliters of compounds and controls (neutral control DMSO or positive control bortezomib at final concentration of 2.3 µM) were subsequently transferred by Kalypsys pintool. For primary screens, the MIPE collection was tested at 11-point dilutions (final concentrations range from 0.78 nM to 46 µM) and the NPC collection at 8-point dilutions (final concentrations range from 0.59 nM to 46 µM). Compounds tested in follow-up screens were assayed at 11-point dilutions. Cells were incubated for 48 hours, followed by addition of 3 µL of CellTiter-Glo (Promega). After a 15 min incubation at room temperature, samples were analyzed for luminescence intensity using a ViewLux High-throughput CCD imager equipped with clear filters.
As to `COC1=CC(=O)C[C@@H](C)[C@]12Oc1c(Cl)c(OC)cc(OC)c1C2=O`, the Potency result is “inactive”.

Consider `O=C1OC2(c3ccc(O)cc3Oc3cc(O)ccc32)c2ccccc21`, for which the Potency result is “inactive”.

As for `CC(=O)N/N=C/c1ccc([N+](=O)[O-])o1`, the Potency entry is “inactive”.

`CC(C)N=C(N)/N=C(\N)Nc1ccc(Cl)cc1`: the Potency entry was “inactive”.

Take `Cc1ccccc1C(=O)Nc1ccc(C(=O)N2CCCC(N(C)C)c3ccccc32)cc1` (stereo not given): the Potency entry was “inactive”.

As for `Cc1cccn2c(=O)c(-c3nnn[nH]3)cnc12`, the Potency entry is “inactive”.

Take `C[C@]12CC[C@H]3[C@@H](CCC4=CC(=O)CC[C@@]43C)[C@@H]1CC[C@@H]2C(=O)CO`: the Potency result is “inactive”.

`Clc1ccc2c(c1)CCc1cccnc1C2=C1CCNCC1`: the Potency result was “inactive”.

For the molecule `COc1cc2c(cc1OC)[C@@H]1CC(=O)[C@@H](CC(C)C)CN1CC2`, the Potency entry is “inactive”.

In the case of `O=C1OC(c2ccc(O)cc2)(c2ccc(O)cc2)c2ccccc21`, the Potency entry is “inactive”.

With `CC(=O)Oc1ccc2c(c1)CC[C@@H]1[C@@H]2CC[C@]2(C)[C@@H](O)CC[C@@H]12`, the Potency entry is “inactive”.

With `OC[C@@H](O)[C@@H](O[C@@H]1O[C@H](CO)[C@H](O)[C@H](O)[C@H]1O)[C@H](O)[C@@H](O)CO`, the Potency result is “inactive”.

Consider `COc1cc(C(=S)N2CCOCC2)cc(OC)c1OC`, for which the Potency entry is “inactive”.

Regarding `CC(=O)Oc1ccc(C(c2ccc(OC(C)=O)cc2)c2ccccn2)cc1`, the Potency entry was “inactive”.

Take `CC(O)C(=O)O` (stereo not given): the Potency result was “inactive”.

Regarding `NCCc1ccn[nH]1`, the Potency entry was “inactive”.

For the molecule `CCCCCCCCCCCCCCCC[N+](C)(C)CCN(Cc1ccc(OC)cc1)c1ncccn1`, the Potency was 16.8 µM (active).

On to `CN1CCC(=C2c3ccccc3Sc3ccccc32)CC1`, for which the Potency entry is “inactive”.

Take `CC(C)NC[C@@H](O)COc1cccc2ccccc12`: the Potency entry was “inactive”.

`CCCCCCCCCCCCCCCCOP(=O)([O-])OCC[N+](C)(C)C`: the Potency result was “inactive”.

Consider `C[C@@H](CN(C)C)CN1c2ccccc2Sc2ccccc21`, for which the Potency result is “inactive”.

In the case of `COC(=O)C1=C(C)NC(C)=C(C(=O)O[C@@H]2CCCN(Cc3ccccc3)C2)[C@@H]1c1cccc([N+](=O)[O-])c1`, the Potency entry was “inactive”.

Turning to `CCN(CCCc1ccccc1)CCCc1ccccc1`, the Potency result is “inactive”.

Take `NC(=NCCCCCCN=C(N)/N=C(\N)Nc1ccc(Cl)cc1)/N=C(\N)Nc1ccc(Cl)cc1`: the Potency result is “inactive”.

On to `CCOc1ccc(Cc2nccc3cc(OCC)c(OCC)cc23)cc1OCC`, for which the Potency entry is “inactive”.

Turning to `Cc1cc(N)c2cc(NC(=O)Nc3ccc4nc(C)cc(N)c4c3)ccc2n1`, the Potency entry was “inactive”.

As for `CCCCCCCCCCOCC(O)CN` (stereo not given), the Potency result was “inactive”.

On to `CC(=O)c1ccc2c(c1)N(CCCN1CCC(CCO)CC1)c1ccccc1S2`, for which the Potency entry is “inactive”.

Take `O=C1[C@H]2CCCC[C@H]2C(=O)N1CCCCN1CCN(c2nsc3ccccc23)CC1`: the Potency result is “inactive”.

Regarding `C[C@]12C=CC(=O)C=C1CC[C@@H]1[C@@H]2[C@@H](O)C[C@@]2(C)[C@H]1CC[C@]2(O)C(=O)CO`, the Potency entry was “inactive”.

Regarding `CCN(CCCCOC(=O)c1ccc(OC)c(OC)c1)C(C)Cc1ccc(OC)cc1` (stereo not given), the Potency entry is “inactive”.

Regarding `Oc1c(Cl)cc(Cl)cc1Sc1cc(Cl)cc(Cl)c1O`, the Potency result is “inactive”.

Consider `CN1C(CCl)Nc2cc(Cl)c(S(N)(=O)=O)cc2S1(=O)=O` (stereo not given), for which the Potency result is “inactive”.

In the case of `CC1(C)O[C@@H]2C[C@H]3[C@@H]4CCC5=CC(=O)CC[C@]5(C)[C@@]4(F)[C@@H](O)C[C@]3(C)[C@]2(C(=O)CCl)O1`, the Potency result is “inactive”.

For the molecule `CCCCCC=CCC=CCCCCCCCC(=O)OCC`, the Potency result is “inactive”.

As to `COC(=O)CCc1ccc(OCC(O)CNC(C)C)cc1` (stereo not given), the Potency result is “inactive”.

As for `CCN(CC)CCNC(=O)COc1ccc(Cl)cc1`, the Potency result was “inactive”.

`CCOc1ccc2nc3cc(N)ccc3c(N)c2c1`: the Potency result is “inactive”.

As to `C[C@]12CC[C@@H]3c4ccc(O)cc4CC[C@H]3[C@@H]1C[C@@H](O)[C@@H]2O`, the Potency result was “inactive”.

For `Cc1cccc(C)c1NC(=O)CN1CCN(CCCC(c2ccc(F)cc2)c2ccc(F)cc2)CC1`, the Potency entry was “inactive”.
